Inconclusive results are not listed. Where a call stands in place of a potency, no number is given. Activity calls are given as the source filed them. Calls follow the shape of the dose curve; as a rule, active = well fitted cell-killing curve with a large enough effect; inconclusive = small, poorly fitted or top-dose-only effect; inactive = flat fitted curve, though single readings scatter.
assay: qHTS of pediatric cancer cell lines to identify multiple opportunities for drug repurposing: Primary screen for DAOY cells (AID 1347090); details: DAOY medulloblastoma viability, CellTiter-Glo luminescence, 48 h; series mostly up to 46 µM; also: nearly all actives have a fitted effect of over 55% in size
Description: Drug repurposing or repositioning has been offered as a strategy for drug development in oncology programs. This approach has special potential for childhood cancers and other rare or orphan diseases, where the expected return on new drug development has been a disincentive to pharmaceuticals.
In this project we exploit the poly-pharmacology of drugs to discover new indications via phenotypic screening of a panel of 19 well-characterized cell lines derived from solid tumors seen in children and adolescents. The goal is to identify approved drugs with previously unrecognized anticancer properties that has the potential to reveal new mechanisms and biological processes involved in carcinogenesis or drug resistance. We employed a titration-based paradigm (quantitative high-throughput screening or qHTS), where all compounds were tested at multiple concentrations for their effect on cell viability. Concentration-response curves (CRCs) were derived directly from the primary screen, and both potency and efficacy values were used to identify compounds with robust bioactivity profiles. We screened the NIH Chemical Genomics Center (NCGC) Pharmaceutical Collection (NPC) and Mechanism Interrogation Plate (MIPE) small molecule collections of approved and investigational compounds against these cell lines; and measured metabolically active cells after 48 hours of compound treatment as a proxy for cell viability.
Assay Submitter: Nathalia J. Martinez, National Center for Advancing Translational Sciences, National Institutes of Health, Rockville, MD, USA; email: natalia.martinez@nih.gov
[1] Shen, M et al. Quantitative high-throughput phenotypic screening of pediatric cancer cell lines identifies multiple opportunities for drug repurposing. Oncotarget 2017 Dec 19;9(4):4758-4772. PMID 29435139.
The cells were obtained from University of North Carolina (UNC), Pediatric Preclinical Testing Program (PPT), and Coriell Institute (CI).
qHTS cell viability assay:
Cells were assayed in growth media at a density of 500-1,000 cells/well. Five microliters of cells were dispensed into 1,536-well, white, solid-bottom, TC-treated plates (Greiner Bio One) using a multidrop dispenser and incubated at 37 degrees C, 5% CO2, under a humidified atmosphere for 5 hours. Twenty-three nanoliters of compounds and controls (neutral control DMSO or positive control bortezomib at final concentration of 2.3 µM) were subsequently transferred by Kalypsys pintool. For primary screens, the MIPE collection was tested at 11-point dilutions (final concentrations range from 0.78 nM to 46 µM) and the NPC collection at 8-point dilutions (final concentrations range from 0.59 nM to 46 µM). Compounds tested in follow-up screens were assayed at 11-point dilutions. Cells were incubated for 48 hours, followed by addition of 3 uL of CellTiter-Glo (Promega). After a 15 min incubation at room temperature, samples were analyzed for luminescence intensity using a ViewLux High-throughput CCD imager equipped with clear filters.
Potency is read from the fitted curve at half-maximal effect.

| Structure (SMILES) | Potency |
| --- | --- |
| CN1N=C(N)c2cn([C@@H]3O[C@H](COP(=O)(O)O)[C@@H](O)[C@@H]3O)c3ncnc1c23 | 14800 nM (active) |
| CCOC(=O)N1CCN([N+]([O-])=NOc2cc(ON=[N+]([O-])N3CCN(C(=O)OCC)CC3)c([N+](=O)[O-])cc2[N+](=O)[O-])CC1 | inactive |
| CN1CCN(c2cccc(Nc3nc4c(-c5ccc(S(C)(=O)=O)cc5)cccn4n3)c2)CC1 | inactive |
| CCOC(=O)[C@@H](N)CCC(=O)N[C@@H](CSCc1ccccc1)C(=O)N[C@@H](C(=O)OCC)c1ccccc1 | inactive |
| CN(C)c1ccc(-c2nc3ncc(Cl)c(N4CCN(CC(=O)Nc5nccs5)CC4)c3[nH]2)cc1 | inactive |
| NC(=O)c1ncn([C@@H]2O[C@H](CO)[C@@H](O)[C@@H]2O)n1 | inactive |
| C[C@@H]1O[C@@H](O[C@H]2CC[C@@]3(C)[C@H](CC[C@@H]4[C@H]3C[C@@H](O)[C@]3(C)[C@@H](C5=CC(=O)OC5)CC[C@]43O)C2)C[C@H](O)[C@@H]1O[C@H]1C[C@H](O)[C@H](O[C@H]2C[C@H](O)[C@@H](O)[C@@H](C)O2)[C@H](C)O1 (stereo in doubt) | 270 nM (active) |
| CC(C)(F)C[C@H](N[C@@H](c1ccc(-c2ccc(S(C)(=O)=O)cc2)cc1)C(F)(F)F)C(=O)NC1(C#N)CC1 | inactive |
| COc1cc([C@@H]2c3cc4c(cc3[C@@H](O[C@@H]3O[C@@H]5CO[C@@H](C)O[C@@H]5[C@H](O)[C@@H]3O)[C@H]3COC(=O)[C@H]23)OCO4)cc(OC)c1O | 1480 nM (active) |
| CC(C)(CO)[C@@H](O)C(=O)NCCC(=O)O | inactive |
| COc1cc(N2CCN(C)CC2)ccc1Nc1nc(N)c(C(=O)c2c(Cl)cccc2Cl)s1 | inactive |
| Cc1ccccc1C(C(=O)NC1CCCCC1)N(C(=O)CNc1ccc(C#N)cc1)c1cccc(F)c1 (stereo not given) | inactive |
| Cc1cn([C@@H]2C[C@@H](O)[C@H](CO)O2)c(=O)[nH]c1=O | inactive |
| CC1(C)[C@H]2CC[C@]3(C)[C@@H](C(=O)C=C4[C@@H]5C[C@@](C)(C(=O)O)CC[C@]5(C)CC[C@]43C)[C@@]2(C)CC[C@@H]1O | inactive |
| CN[C@@H]1CN(c2ccc3c(=O)c(C(=O)O)cn(-c4nccs4)c3n2)C[C@@H]1OC | 8120 nM (active) |
| O=C(c1ccc(F)c(F)c1Nc1ccc(I)cc1F)N1CC(O)([C@H]2CCCCN2)C1 | 18700 nM (active) |
| Cc1cnc(Nc2cccc(CN3CCOCC3)c2)nc1Nc1cccc(S(=O)(=O)NC(C)(C)C)c1 | 14800 nM (active) |
| O=c1cc(-c2ccc(O)c(O)c2)oc2cc(O)cc(O)c12 | inactive |
| CO[C@H]1/C=C\O[C@@]2(C)Oc3c(C)c(O)c4c(O)c(c(C=NN5CCN(C6CCCC6)CC5)c(O)c4c3C2=O)NC(=O)C(C)=CC=C[C@H](C)[C@H](O)[C@@H](C)[C@@H](O)[C@@H](C)[C@H](OC(C)=O)[C@H]1C | 296 nM (active) |
| O=C1C(CCC(O)c2ccc(F)cc2)C(c2ccc(O)cc2)N1c1ccc(F)cc1 (stereo not given) | inactive |

| Structure (SMILES) | Potency |
| --- | --- |
| OC[C@H]1O[C@@H](O[C@H]2[C@@H](O)[C@@](O)(CO)O[C@@H]2CO)[C@H](O)[C@@H](O)[C@@H]1O | inactive |
| CC1CCN(c2cc(N3CCN(C)CC3)ccc2NC(=O)c2cc(C#N)c[nH]2)CC1 | inactive |
| NC[C@H]1O[C@H](O[C@@H]2[C@@H](O)[C@@H](O[C@H]3O[C@H](CO)[C@@H](O)[C@H](N)[C@@H]3O)[C@H](N)C[C@@H]2N)[C@H](O)[C@@H](O)[C@H]1O | inactive |
| CC[C@H]1OC(=O)[C@H](C)[C@@H](O[C@H]2C[C@@](C)(OC)[C@@H](O)[C@H](C)O2)[C@H](C)[C@@H](O[C@@H]2O[C@H](C)C[C@H](N(C)C)[C@H]2O)[C@](C)(O)C[C@H](C)C(=NOCOCCOC)[C@H](C)[C@@H](O)[C@]1(C)O | inactive |
| CN(C)c1nc(Cc2ccc(NC(=O)c3ccc(C(F)(F)F)cc3)cc2)nc(N(C)C)c1CC(=O)O | inactive |
| CN1CCN2c3ncccc3Cc3ccccc3C2C1 (stereo not given) | inactive |
| COc1cc(CNC(=O)CCCCC=CC(C)C)ccc1O | inactive |
| CN1CC(=O)NC1=NC(=O)Nc1cccc(Cl)c1 | inactive |
| CC(C)=CCCC(C)=CCCC(C)=CCCC(C)=CCCC(C)=CCCC(C)=CCCC(C)=CCCC(C)=CCCC(C)=CCO | inactive |
| CN1c2ccccc2C(=O)N2CCc3c([nH]c4ccccc34)C21 (stereo not given) | inactive |
| Nc1[nH]nc2nnc(-c3c(-c4ccccc4)nn4ccccc34)cc12 | 2960 nM (active) |
| CN(C)CCCNC(=O)c1ccc(-c2cc(O)c3ncccc3c2)cc1 | inactive |
| CC(C)CNc1ccnc(NCc2csc(-c3ccccc3)n2)n1 | 18700 nM (active) |
| Cc1ccc(C(=O)N(CCCN)[C@@H](c2oc3cc(Cl)ccc3c(=O)c2Cc2ccccc2)C(C)C)cc1 | 1 nM (active) |
| COc1ccc2c(c1)c(C1=C(c3c[nH]c4ccccc34)C(=O)NC1=O)cn2CCCN(C)C | inactive |
| CC[C@]1(O)C[C@H]2CN(CCC3=c4ccccc4=N[C]3[C@@](C(=O)OC)(c3cc4c(cc3OC)N(C)[C@H]3[C@@](O)(C(N)=O)[C@H](O)[C@]5(CC)C=CCN6CC[C@]43[C@@H]65)C2)C1 | 469 nM (active) |
| Cc1cc(OCCCS(C)(=O)=O)cc(C)c1-c1cccc(COc2ccc3c(c2)OC[C@H]3CC(=O)O)c1 | 18700 nM (active) |
| Fc1ccc(CNc2ncnc3ccc(F)cc23)cc1 | 7430 nM (active) |
| Cc1ccc(S(=O)(=O)Nc2nc3ccccc3nc2Nc2ccc3nsnc3c2)cc1 | 407 nM (active) |
| CNC(=O)[C@H](CC1=CN=C2C=CCC=C12)NC(=O)[C@@H](CC(=O)NO)CC(C)C | 29.6 nM (active) |

From PubChem BioAssay (NCATS)
